Assay results as given in PubChem BioAssay AID1347423 (Functional Genomics Laboratory (NCATS/FGL), 2020).
Hit rate of the full screen: of about 52,000 sequences, about 210 (0.4%) were called active. Shown is part of a subset that was picked to be rich in actives. A number with no mark means an inactive call.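 The calls were made as follows: active = gene whose silencing raises cell survival under the drug, median off-target-corrected z-score across its silencing RNAs 2 or more; inactive = the rest.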

experiment: Resistance to Poly (ADP-Ribose) Polymerase inhibitor: Gene Identification via Genome-wide siRNA Screen; settings: mouse BRCA2 R2336H ES cells, olaparib, CellTiter-Glo viability; stronger effect = higher value
Summary of the method: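 Genome-wide siRNA screen (3 siRNAs/gene, 20 nM) in mouse ES cells carrying hypomorphic BRCA2 R2336H; olaparib 500 nM added 48 h post-transfection, CellTiter-Glo viability 72 h later. Normalized to plate-median negative control; MAD z-scores, gene median, seed-adjusted.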

Sequence	z-score
GACAAAUAGUGCAGGAGGATT against 2310069N01Rik	0.444
GCCAGUGAGGCUACUUUCATT against Myo18a	-0.423
GGAGACGUGUCUGAAAGACTT against Glp2r	-0.752
CGUCUCAACAGAGUUGGAGTT against Hrmt1l1	0.151
GGUUACCUGAGGUCAGUAGTT against Ifi1	-2.31
GCCCAUUAUUUUCGGACUGTT against Olfr845	-2.22
CGAUUUCAGCUUAAAGCACTT against Lmo3	1.44
CCAAAUUCAUUCUAGCUCGTT against Copeb	0.474
GCUGUCUGAUUCUGAGGUGTT against Slc6a1	-0.947
GGGAGAGGCACAAAGCAUATT against Ubxd3	1.27
GGAUUCCCUAUCCCAUACCTT against Araf1	4.36 (active)
GGAAGAGGUUGAGAUCCAATT against Pogk	0.561
GCAAUGAACUAUGAAGGCATT against Npm1	0.811 (active)
GCCCAUGAAUUUUUACUUATT against C330019G07Rik	0.714
GCUUGUGAAAAAUUAUGAGTT against Ipo7	-1
GGCCAAAGAGGAGGAAAACTT against D5Bwg0834e	-0.569
GGAACCAAUAAAUCUGUGCTT against Rfxank	0.27
GCCCUAGAACUUUUGAAUUTT against Dhx15	-1.01
GCUUUACUUCUUCCUCAUUTT against Olfr924	-0.698
GCUUCACAAGCAGUGUACUTT against Slc37a1	1.96 (active)
CGAACCUACAGAGCUCAUGTT against Rpl17	-2.32
GGCAUUUUUCUUCUCCAAATT against Clns1a	-0.934
GCAUCUCACUCGUAAAGGUTT against 4732406D01Rik	-0.389

Sequence	z-score
CGUUUGCUCUAAAGCCAGGTT against BC004728	1.02
CCUGCAGCUGUAAAACCUGTT against Mt4	-0.909
GGAGAAGAUCGGAUGGCGATT against Itgb5	-0.391
CGAUGAUUCCAAGUUUGGCTT against Pinx1	-0.772
GGCAAUUGUUUUUAGAGAGTT against 2610510J17Rik	0.946
GGUUAAAGAAGCCAUGAAATT against Olfr480	1.26
CCCUAAAACCAAAUGUACATT against E130014J05Rik	6.23 (active)
GGUCCACGGUUACUAAAAATT against Klrd1	2.45 (active)
GGAUUUCCUGGAAAAUUCCTT against Siat8a	0.62
CCUUCGAACUCGAAAAAUUTT against Olfr722	0.346
GCCCUAGAUCAGGAGAUCATT against Rps17	-2.58
GGAAAUGCUUCUGAGCUAGTT against 5830417C01Rik	0.677
GGCUGUUUGUGGUAUAGGUTT against Lrrc3	1.52
GGUGUUUAAAGAUUUCGUUTT against Dhrs2	0.996
GGCAAAAAAAACUGCUAUATT against Gpr128	0.0555 (active)
CCAAACUUACAAAUAUGCGTT against Sgpp1	3.3 (active)
GUCCAUCAGCAGCUCAAUGTT against Ifna5	-0.126
GGAUUGUGCUGUGAAACAUTT against Pilrb	-1.98
GGAGGUUUUGAUGGACUGUTT against 2610528H13Rik	-0.424
GGAGUAAUCAUGCUGGAGCTT against 9930104L06Rik	0.406
GGCUUUGAUUGAACAUGAGTT against Lypla2	0.783
GGAUCCAAGUUCCUGGCUCTT against A330096I21Rik	-0.601
CCCUGAACGAAUAAUCGGCTT against Cbx3	-0.637

Sequence	z-score
GGCAUUCUUAUAAAGAAACTT against Ube2q	3.88
GGAACAUCAGGUGCAUGUGTT against Pkd1	1.9
GGUGUCUGUCAUGACCAUGTT against Tie1	2.02
GGUGAUCCUCAUCAUCAGUTT against 2400010G15Rik	2.76 (active)
UCUGGAGUCUUAUCAAGGATT against 2210020M01Rik	-0.752
GGUGCCUAAUGGAUAAGAATT against Thrap2	0.923
GGGACUUUCAUAAUGCCAGTT against Snip1	0.733
GCUUCUAAGCCGAAGGCCATT against Hist1h1d	0.442
GCUGAAAUCAGAAGCUAACTT against Casc3	0.845
GGUCUUCUACAACUCGGAATT against Sgpp1	-0.0398 (active)
GGUCGACUUAAGAUAAUAATT against Itgb6	1.94 (active)
GCUGAUGAAGGUGAUACGUTT against Pnma2	0.0302
CCUGGUAACAGUCAUAAAUTT against Lhfpl2	-0.196
GGUGGUCUGGUUCAAGGAUTT against Mylk	-0.558
GGAAAAGAUACGGAAGAUUTT against Acpp	0.216 (active)
GGACAAGCUCCAAAACAACTT against Sfrs4	-1.45
GGAUAUCAAAGACAAAGCATT against 3100002B05Rik	0.612
GCCUUUGUAGGUUCAAGUGTT against 2310001H12Rik	1.78
GGUCUAUGUACUCGCCAAATT against Ptpns1	-0.633
CCUCCACUUACUUUGGGUGTT against Cic	1.48 (active)
GGUUGAACCCACUCUGCAATT against Olfr1113	-2.16
